This is a sample that favours compounds with a hit; in the whole collection about 19% have one here.
HT1080 IDH1KD tx – qHTS for induction of synthetic lethality in tumor cells producing 2HG: qHTS for the HT-1080-IDH1KD cell line. actives 2% (n = 360,000). AID 686971, 2013. Potency, µM (series often up to 46.1 µM), without a hit: top-dose activity, negative = toxicity, hits mostly cytotoxic. HT-1080 IDH1 knockdown viability, ATP luminescence, 48 h;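 also: potency is read from the fitted curve at half-maximal effect; 0% = DMSO wells and -100% = cell-free medium wells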
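Luminescent ATP read-out (CellTiter-Glo, 10 min at room temperature) after 48 h compound exposure at 37 °C gave viability of IDH1-knockdown HT-1080 cells. Activity was normalised to DMSO and cell-free wells, then fitted as concentration-response curves.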
IL-1B inflam inh – qHTS for Inhibitors of Inflammasome Signaling: IL-1-beta AlphaLISA Primary Screen | THP-1 LPS/ATP IL-1B secretion, AlphaLISA, 16 h; stronger effect = lower value | activity change, % at 57.5 µM | actives 4.7% (n = 360,000); in the data active = activity change below about -50%; inconclusive = mostly about -30% to -49%
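THP-1 cells pretreated 1 hr with compounds (up to 57.5 uM final), then stimulated with LPS (250 ng/mL final) plus ATP (1.25 mM final); secreted IL-1B measured by AlphaLISA after 16 hr, decreased signal indicating inhibition.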
TDP1 cell CPT – qHTS for Inhibitors of human tyrosyl-DNA phosphodiesterase 1 (TDP1): qHTS in cells in presence of CPT | chicken DT40 Tdp1-/-;hTDP1 cells + 20 nM CPT, ATP luminescence, 48 h | Potency, µM (titrated, usually from 46.2 µM), inactives show at the highest dose activity change, negative = growth inhibition, actives largely listed as inhibitors | actives 12% (n = 420,000); also: potency is read from the fitted curve at half-maximal effect; nearly all actives have a fitted effect of over 55% in size
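Chicken DT40 Tdp1-/- cells complemented with human TDP1, 400 cells/well, exposed to compounds plus 20 nM camptothecin for at least 48 h at 37 C; viability read as ATP content by CellTiter-Glo luminescence.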
HT1080-NT tox – qHTS for induction of synthetic lethality in tumor cells producing 2HG: qHTS for the HT-1080-NT fibrosarcoma cell line. HT-1080-NT fibrosarcoma viability, CellTiter-Glo ATP luminescence, 48 h. Potency, µM (titrated, usually from 46.1 µM), without a hit: at the highest dose activity, negative = less viability, hits mostly cytotoxic. actives 1.6% (n = 360,000). AID 686970, 2013;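 also: NT is the 2HG producing partner of a matched IDH1 knockdown line; potency is read from the fitted curve at half-maximal effect; 0% = DMSO-treated cells and -100% = media-only wells without cells; nearly all actives have a fitted effect of over 55% in size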
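A 48-hour cytotoxicity screen used HT-1080-NT cells plated 2 hours before compound delivery. ATP-based CellTiter-Glo luminescence measured viability, normalized to DMSO and no-cell controls.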
TDP1 cell noCPT – qHTS for Inhibitors of human tyrosyl-DNA phosphodiesterase 1 (TDP1): qHTS in cells in absence of CPT. actives 15% (n = 420,000). AID 686978, 2013. DT40 Tdp1-/- hTDP1 cells, no CPT, ATP luminescence, 48 h. Potency, µM (highest dose often 46.2 µM), for inactives: at the top dose activity change, negative = growth inhibition, actives largely listed as inhibitors; also: potency is read from the fitted curve at half-maximal effect; nearly all actives have a fitted effect of over 55% in size
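A cellular qHTS used chicken DT40 cells lacking endogenous Tdp1 but carrying stably transfected human TDP1. Compounds were applied without camptothecin, and cell growth kinetics were judged by ATP-dependent luminescence after ≥48 hr.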
* marks the source's active call; other numbers are inactive results; ! = not confirmed by another sample; [ ] = remark or other dose. Unless noted, calls follow the shape of the dose curve; as a rule, active = well fitted curve in the direction sought with a large enough effect; inconclusive = small, poorly fitted or top-dose-only effect, or another doubt; inactive = no such curve, though single readings can be large; an effect the other way counts as inactive or inconclusive. Unless noted, % is scaled to controls: 0 for no effect and ±100 for the full control effect.

For NC(=O)c1ccsc1NC(=O)COC(=O)CNC(=O)c1cccc([N+](=O)[O-])c1 the results were HT1080 IDH1KD tx 12.0%, IL-1B inflam inh 0.0, TDP1 cell CPT 4.6%, HT1080-NT tox 9.5% and TDP1 cell noCPT 17.5%.
CC(=O)Oc1ccccc1C(=O)Nc1ccccc1C(=O)N1CCCCC1 was read as HT1080 IDH1KD tx -4.1%, IL-1B inflam inh -25.7, TDP1 cell CPT -9.2%, HT1080-NT tox -4.3% and TDP1 cell noCPT -7.6%.
Screening CC(=O)Nc1ccc(NC(=O)c2cc(C3CC3)nc3c2cnn3C(C)C)cc1 returned HT1080 IDH1KD tx -9.5%, IL-1B inflam inh -9.3, TDP1 cell CPT 29.1µM*, HT1080-NT tox -11.5% and TDP1 cell noCPT inconclusive.
`NC(N)=NCC1COc2ccccc2O1` (stereo not drawn) gave TDP1 cell CPT -20.1% and TDP1 cell noCPT inconclusive.
Screening Cn1ncc(C#N)c1NC(=O)C1CC(c2ccc(Cl)c(Cl)c2)=NO1 (stereo not drawn) returned HT1080 IDH1KD tx -5.5%, IL-1B inflam inh 35.6, TDP1 cell CPT -31.6%, HT1080-NT tox -0.9% and TDP1 cell noCPT -23.2%.
For CC(/C=C/c1cccc([N+](=O)[O-])c1)=N/NC(=O)c1cccnc1 the results were HT1080 IDH1KD tx 3.3%, IL-1B inflam inh -13.9, TDP1 cell CPT inconclusive, HT1080-NT tox 8.8% and TDP1 cell noCPT inconclusive.
CCc1cc(=O)oc2cc(OCC(=O)NCCCn3ccnc3)ccc12 was read as HT1080 IDH1KD tx 1.8%, IL-1B inflam inh -0.2, TDP1 cell CPT -8.3%, HT1080-NT tox -10.9% and TDP1 cell noCPT 0.5%.
For O=C1Nc2ccccc2-n2nnnc2C1N1CCN(c2ccc(C(F)(F)F)cn2)CC1 (stereo not drawn) the results were HT1080 IDH1KD tx 6.7%, IL-1B inflam inh 20.5, TDP1 cell CPT 16.4µM*, HT1080-NT tox 13.5% and TDP1 cell noCPT 20.6µM*.
For CC(C)C[C@H]1CN=C(Nc2ccccc2)N1CC1CCC1 the results were HT1080 IDH1KD tx -2.2%, IL-1B inflam inh -11.3, TDP1 cell CPT inconclusive, HT1080-NT tox -1.1% and TDP1 cell noCPT inconclusive.
N=C(N)SCc1cccc2c(=O)cc(-c3ccccc3)oc12 was read as TDP1 cell CPT 4.47µM* and TDP1 cell noCPT 7.08µM*.
For Cc1c(C(=O)Nc2ccccc2F)sc2nc3n(c(=O)c12)CCC3 the results were HT1080 IDH1KD tx 10.3%, IL-1B inflam inh -9.7, TDP1 cell CPT 3.6%, HT1080-NT tox 11.4% and TDP1 cell noCPT 6.4%.
O=C(c1ccccc1Cl)N1N=C(c2ccc(Br)cc2)CC1c1nc2ccccc2[nH]1 (stereo not drawn) was read as HT1080 IDH1KD tx inconclusive, IL-1B inflam inh -67.2*, TDP1 cell CPT inconclusive, HT1080-NT tox -25.6% and TDP1 cell noCPT 16.4µM*.
`O=C(CCc1ccc(O)cc1)NN=Cc1ccc2c(c1)OCO2` gave HT1080 IDH1KD tx 5.8µM*, IL-1B inflam inh -19.3, TDP1 cell CPT 1.0%, HT1080-NT tox inconclusive and TDP1 cell noCPT inconclusive.
`COc1ccc(N2CCN(c3c4c(nc5nncn35)CCC4)CC2)cc1` gave TDP1 cell CPT 8.2µM* and TDP1 cell noCPT 8.2µM*.
For CCOCCc1nnc(NC(=O)CCC2CCCCC2)s1 the results were HT1080 IDH1KD tx 6.3%, IL-1B inflam inh 70.1, TDP1 cell CPT -29.5%, HT1080-NT tox 2.4% and TDP1 cell noCPT -13.9%.
Screening CCN(Cc1ccncc1)Cc1ccc2c(c1)CN(C(=O)c1ccc(C)cc1)CCO2 returned TDP1 cell CPT 7.6%[9.04 µM] and TDP1 cell noCPT inconclusive.
For COc1cccc(C(=O)NN2c3ccccc3CCc3ccccc32)c1 the results were HT1080 IDH1KD tx inconclusive, IL-1B inflam inh 9.5, TDP1 cell CPT 20.6µM*, HT1080-NT tox -23.7% and TDP1 cell noCPT 10.3µM*.

Compound activity as filed in PubChem BioAssay.
